Laboratory results published in PubChem BioAssay AID1159580 (chemical genetic matrix, 2015).
Among all 5,500 compounds or so, about 2,000 (36%) were called active. About 18% were inconclusive and are not listed. No stated cut-off is given here; in the data, active means normalized growth mostly below about 0.91 (no sharp cut-off); inconclusive means no clear call, values can overlap the other calls; inactive means mostly above about 0.92. This is one part of the list.

Assay: chemical genetic growth profiling, strain panel (AID 1159580);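 further: tested at 20 µM; growth read once vehicle control cultures reached saturation at 30 °C; 1 = growth at the plate median or of vehicle wells; lower values mean less growth of the strain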
Conditions: S. cerevisiae deletion strains, growth OD
[1] = locus YAL013W, strain DEP1, hits give low values
[2] = locus YMR307W, strain GAS1, hits give low values
[3] = locus YNL128W, strain TEP1, hits give low values
[4] = locus YNL153C, strain GIM3, hits give low values
[5] = locus YNL322C, strain KRE1, hits give low values
[6] = locus YAL040C, strain CLN3, hits give low values
[7] = locus YCL061C, strain MRC1 (second series), hits give low values
[8] = locus YDR363W, strain ESC2, hits give low values
[9] = locus YER002W, strain NOP16, hits give low values
[10] = locus YGR229C, strain SMI1, hits give low values
[11] = locus YMR263W, strain SAP30, hits give low values
[12] = locus YNL175C, strain NOP13, hits give low values
[13] = locus YNL197C, strain WHI3, hits give low values
[14] = locus YNL224C, strain SQS1, hits give low values
[15] = locus YOR083W, strain WHI5 (second series), hits give low values
[16] = locus YGR078C, strain PAC10, hits give low values
[17] = locus YPL241C, strain CIN2, hits give low values

Measured: normalized growth

CC1=CC(=O)C2=C(C)CC[C@@H]3[C@H](OC(=O)[C@H]3C)[C@@H]12
inactive: [1] 1 | locus YBR021W, strain FUR4, hits give low values 0.965 | locus YBR229C, strain ROT2, hits give low values 0.987 | locus YCL029C, strain bik1, hits give low values 0.975 | locus YDL035C, strain GPR1, hits give low values 0.998 | locus YDL074C, strain BRE1, hits give low values 0.986 | locus YDL101C, strain DUN1, hits give low values 0.995 | locus YDL185W, strain tfp1, hits give low values 0.978 | locus YDL192W, strain arf1, hits give low values 1.01 | locus YDR101C, strain arx1, hits give low values 0.981 | locus YDR162C, strain NBP2, hits give low values 1.01 | locus YDR318W, strain mcm21, hits give low values 1 | locus YDR388W, hits give low values 0.981 | locus YDR502C, strain sam2, hits give low values 0.983 | locus YEL061C, strain CIN8, hits give low values 0.997 | locus YER110C, hits give low values 0.979 | locus YER155C, strain BEM2, hits give low values 0.987 | locus YER167W, strain BCK2, hits give low values 0.992 | locus YGL078C, strain dbp3, hits give low values 0.977 | locus YGL086W, strain mad1, hits give low values 0.979 | locus YGL248W, strain PDE1, hits give low values 1.01 | locus YGR135W, strain pre9, hits give low values 0.997 | locus YGR252W, strain gcn5, hits give low values 1.07 | locus YHR030C, strain SLT2, hits give low values 0.99 | locus YHR079C, strain IRE1 (second series), hits give low values 0.985 | locus YHR094C, strain hxt1, hits give low values 0.991 | locus YHR129C, strain ARP1, hits give low values 0.997 | locus YHR200W, strain rpn10, hits give low values 0.998 | locus YIL066C, strain RNR3, hits give low values 0.999 | locus YIL073C, strain SPO22, hits give low values 0.99 | locus YIL125W, strain kgd1, hits give low values 0.986 | locus YIR030C, strain dcg1, hits give low values 0.985 | locus YJL095W, strain BCK1, hits give low values 1.04 | locus YJL134W, strain LCB3, hits give low values 0.992 | locus YJL168C, strain set2, hits give low values 0.984 | locus YJL187C, strain SWE1 (second series), hits give low values 1.01 | locus YJR043C, strain POL32, hits give low values 1.01 | locus YKL009W, strain mrt4, hits give low values 1 | locus YKL068W, hits give low values 0.985 | locus YKL085W, strain MDH1 (second series), hits give low values 0.995 | locus YKL085W, strain MDH1, hits give low values 0.995 | locus YKL190W, strain CNB1, hits give low values 1.01 | locus YKR001C, strain vps1, hits give low values 0.965 | locus YLR039C, strain RIC1, hits give low values 1.02 | locus YLR058C, strain SHM2, hits give low values 1 | locus YLR102C, strain apc9, hits give low values 0.981 | locus YLR262C, strain YPT6, hits give low values 1.01 | locus YLR268W, strain sec22, hits give low values 0.976 | locus YLR330W, strain CHS5, hits give low values 0.993 | locus YLR342W, strain FKS1 (second series), hits give low values 0.989 | locus YLR371W, strain rom2, hits give low values 0.959 | locus YLR418C, strain cdc73, hits give low values 1.01 | locus YML016C, strain PPZ1, hits give low values 0.99 | locus YML032C, strain rad52, hits give low values 1.01 | locus YML124C, strain tub3, hits give low values 0.989 | locus YMR078C, strain ctf18, hits give low values 1 | locus YMR223W, strain ubp8, hits give low values 1.03 | [2] 1 | locus YNL067W, strain RPL9B, hits give low values 1.02 | [3] 0.984 | [4] 1.01 | locus YNL233W, strain BNI4, hits give low values 1 | locus YNL250W, strain rad50, hits give low values 0.995 | locus YNL271C, strain bni1, hits give low values 0.984 | locus YNL298W, strain CLA4, hits give low values 0.99 | locus YNL307C, strain MCK1, hits give low values 0.971 | [5] 1 | locus YNR052C, strain pop2, hits give low values 0.996 | locus YOL012C, strain htz1 0.989 | locus YOL147C, strain pex11, hits give low values 0.987 | locus YOR061W, strain CKA2, hits give low values 0.992 | locus YOR069W, strain VPS5, hits give low values 0.986 | locus YOR136W, strain idh2, hits give low values 0.971 | locus YOR144C, strain elg1, hits give low values 0.988 | locus YOR184W, strain ser1, hits give low values 0.974 | locus YOR316C, strain cot1, hits give low values 0.984 | locus YPL055C, strain LGE1, hits give low values 0.999 | locus YPR119W, strain clb2, hits give low values 1 | locus YPR141C, strain kar3, hits give low values 0.98 | locus YPR163C, strain tif3, hits give low values 0.978 | locus YPR167C, strain met16, hits give low values 1.02 | strain wtn01, hits give low values 0.971

COc1cc(/C=C(\C#N)C(=O)c2ccc(O)c(O)c2)cc(I)c1O
inactive: [1] 1.02 | [6] 1.03 | [7] 1.02 | [8] 1.02 | [9] 1 | [10] 0.971 | [11] 1.02 | [2] 1.03 | [3] 1.01 | [4] 1.02 | [12] 0.984 | [13] 1.04 | [14] 1 | [5] 1.03 | [15] 1.02

N#C/C(=C\c1ccc(O)c(O)c1)C(=O)NCCCNC(=O)/C(C#N)=C/c1ccc(O)c(O)c1
active: [10] 0.758
inactive: [6] 0.994 | [7] 1.01 | [8] 0.999 | [9] 0.987 | [16] 0.992 | [2] 0.982 | [12] 1.01 | [13] 0.988 | [14] 1 | [5] 0.981 | [15] 1.01 | [17] 0.997

N#C/C(=C/c1ccc(O)c(O)c1)C(N)=S
active: [8] 0.73
inactive: [1] 0.959 | [6] 0.973 | [7] 0.997 | [9] 0.995 | [16] 0.995 | [10] 0.972 | [11] 0.956 | [2] 1 | [4] 0.988 | [12] 0.977 | [13] 0.98 | [14] 0.985 | [15] 0.958 | [17] 0.975
